Assay [1] is described as follows: Nuclear factor erythroid 2-related factor 2/antioxidant responsive element (Nrf2/ARE) small molecule agonists: qHTS cell viability counter screen in human keratinocytes (AID 1919968; active = well fitted curve in the direction sought with a large enough effect in the repeat runs; an effect the other way counts as inactive or inconclusive; also: nearly all actives have a fitted effect of over 55% in size). The gist of the method:
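Cells of the KeratinoSens line were plated at 1,500 per well and left for 5 h before compound transfer from DMSO stocks. After a 23 h incubation (37 C, 5% CO2), CellTiter-Fluor was added. Signal was taken as fluorescence intensity 1 h later.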

A short description of assay [2]: Nuclear factor erythroid 2-related factor 2/antioxidant responsive element (Nrf2/ARE) small molecule agonists: luciferase reporter gene qHTS assay in human keratinocytes (AID 1919969; also: nearly all actives have a fitted effect of over 35% in size; also: potency is read from the fitted curve at half-maximal effect). (In general: In a reporter assay the amount or activity of a reporter protein is the signal.)
Assay [3] deals with Gonadotropin-releasing hormone receptor (Homo sapiens) (UniProt P30968). Kind of assay: Human gonadotropin-releasing hormone receptor (GnRHR) small molecule agonists, calcium flux assay in GnRHR-HEK293 cells (AID 1920063). Also: nearly all actives have a fitted effect of over 35% in size. The gist of the method: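 Compounds dissolved in DMSO are pin-transferred onto dye-loaded GnRHR-HEK293 cells, which were seeded 18 h before at 37 C/5% CO2. Calcium signal is read as fluorescence intensity at 1 s intervals for 3 min.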
In general terms: Calcium assays in cells follow changes in intracellular calcium, usually with a dye or a luminescent sensor.

Assay [4] in a line: p53 small molecule agonists, cell-based qHTS assay with human liver microsomes (AID 1963577). A digest of the protocol: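 Compounds act here after metabolic activation: human liver microsomes and NADPH, both at 0.5 mg/mL final, were co-added to p53RE-bla cells. Incubation ran 16 h at 37 C, followed by LiveBLAzer detection.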
A short description of assay [5]: p53 small molecule agonists, cell-based qHTS assay with rat liver microsomes (AID 1963578). A digest of the protocol: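 Read-out is beta-lactamase reporter fluorescence (LiveBLAzer, 2 h, room temperature, dark) in p53RE-bla cells treated 16 h at 37 C with compound, rat liver microsomes and NADPH, both 0.5 mg/mL final.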
Assay [6] can be described thus: p53 small molecule agonists, cell-based qHTS assay with human liver microsomes: qHTS cell viability counter screen (AID 1963579). Also: nearly all actives have a fitted effect of over 45% in size. The gist of the method:
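Cells carrying the p53 response-element beta-lactamase reporter are treated for 16 h at 37 C with test compounds in the presence of human liver microsomes and NADPH (both 0.5 mg/mL final); ATP-based CellTiter-Glo luminescence then reports viability.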

The nature of assay [7]: p53 small molecule agonists, cell-based qHTS assay with rat liver microsomes: qHTS cell viability counter screen (AID 1963580). Also: nearly all actives have a fitted effect of over 45% in size. The gist of the method: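 Counter screen for cytotoxicity under metabolic activation: rat liver microsomes and NADPH, 0.5 mg/mL final each, added with compounds to p53RE-bla HCT-116 cells; 16 h at 37 C, then ATP luminescence read.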
On the technique in general: Quantitative high-throughput screening tests each substance at several concentrations.

Assay [8] is described as follows: p53 small molecule agonists, cell-based qHTS assay: qHTS cell viability counter screen (AID 1963581). Also: nearly all actives have a fitted effect of over 45% in size. The gist of the method:
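ATP content measured by luminescence in HCT-116 p53RE-bla cells treated 16 h at 37 C, same wells as the reporter screen.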

Assay [9] in a line: p53 small molecule agonists, cell-based qHTS assay (AID 1963582; active = well fitted activation curve with a large enough effect in the signal ratio in the repeat runs, not every such curve was filed as active; the % refers to the signal ratio). A digest of the protocol: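 16 h compound exposure (37 C) of p53 response element–bla cells, preceded by 5 h recovery at 37 C/5% CO2; read-out via LiveBLAzer B/G FRET substrate, 2 h RT, fluorescence intensity.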
Assay [10] deals with 5-hydroxytryptamine receptor 2A (Homo sapiens) (UniProt P28223). Nature of the assay: 5-hydroxytryptamine receptor 2A (HTR2A) small molecule antagonists, cell-based qHTS assay (AID 1963586). Also: nearly all actives have a fitted effect of over 45% in size. A digest of the protocol:
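CHO cells stably expressing human HTR2A were plated for 18 h at 37 C, then loaded with calcium dye for 1 h. Compounds were preincubated 5 min at room temperature before DOI (4 nM solution) was added. Kinetic fluorescence was read for 3 min.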

For assay [11] the target is unchanged. Nature of the assay: 5-hydroxytryptamine receptor 2A (HTR2A) small molecule agonists, cell-based qHTS assay (AID 1963587). Also: nearly all actives have a fitted effect of over 30% in size. The gist of the method: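 HTR2A-CHO cells, plated 18 h at 37 C/5% CO2, dye-loaded 1 h at 37 C; compounds in DMSO added by pin tool (agonist mode). Intracellular calcium flux read as kinetic fluorescence on FDSS over 2 min at 1 s intervals.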

The target in assay [12] is Muscarinic acetylcholine receptor M1 (Homo sapiens) (UniProt P11229). Nature of the assay: Cholinergic receptor muscarinic 1 (CHRM1) small molecule antagonists, cell-based qHTS assay (AID 1963588). Also: nearly all actives have a fitted effect of over 40% in size. A digest of the protocol: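 Compounds were tested at 15 concentrations in three independent runs. Dye-loaded CHRM1-CHO cells were exposed 5 min at room temperature before stimulation by acetylcholine added at 50nM. Intracellular calcium was read kinetically on FDSS for 3 min.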

The target is the same in assay [13]. Kind of assay: Cholinergic receptor muscarinic 1 (CHRM1) small molecule agonists, cell-based qHTS assay (AID 1963589). Also: nearly all actives have a fitted effect of over 35% in size. The gist of the method: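 Homogeneous fluorescence calcium flux, agonist mode. Human M1-expressing CHO cells; compound dosed at 15 concentrations, three independent runs; signal sampled every 1 sec.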
A short description of assay [14]: cAMP Responsive Elements (CRE) small molecule agonists, cell-based qHTS assay (AID 1963590). A digest of the protocol:
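HEK 293T cells stably bearing CRE-bla were plated at 2,000 cells per well and rested 18 h. Compounds, positive controls or DMSO were added for 3 h at 37 C. LiveBLAzer B/G substrate was then loaded for 2 h at room temperature.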

Assay [15] can be described thus: cAMP Responsive Elements (CRE) small molecule antagonists, cell-based qHTS assay (AID 1963591; active = well fitted inhibition curve with a large enough effect in the signal ratio in the repeat runs, not every such curve was filed as active; the % refers to the signal ratio). A digest of the protocol:
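First, CRE-bla HEK293T cells settled 18 h at 37 C. Next, compound and 0.25 uM final NKH477 were applied for 3 h. Last, LiveBLAzer B/G substrate was loaded for 2 h at room temperature.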

The target in assay [16] is Beta-2 adrenergic receptor (Homo sapiens) (UniProt P07550). Kind of assay: Adrenergic beta2 receptor (ADRB2) small molecule antagonists, cell-based qHTS assay (AID 1963592). Also: series mostly up to about 92 µM; nearly all actives have a fitted effect of over 50% in size. The gist of the method: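 Assay format: CHO-ADRB2 cells, 18-20hr seeding at 37C/5% CO2, then compound plus 1nM isoproterenol agonist mix for 0.5hr RT. Homogeneous time-resolved fluorescence cAMP detection after 1hr, expressed as 665/615 nm ratio.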

For assay [17] the target is unchanged. Nature of the assay: Adrenergic beta2 receptor (ADRB2) small molecule agonists, cell-based qHTS assay (AID 1963593).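 Also: CHO cells stably overexpressing human ADRB2.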 The gist of the method:
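CHO cells stably over-expressing ADRB2 were plated overnight at 37C, then dosed with compounds plus a stimulation mix containing 100uM IBMX and 25uM Ro-20-1724 for 0.5hr at room temperature. cAMP was measured by HTRF competition, 1hr.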

Assay [18] has as its target D(2) dopamine receptor (Homo sapiens) (UniProt P14416). Nature of the assay: Dopamine D2 receptor (DRD2) small molecule agonists, cell-based qHTS assay (AID 1963594). Also: nearly all actives have a fitted effect of over 35% in size. A digest of the protocol: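 HEK293 cells stably expressing DRD2 were cultured 24 h at 37 C, then given Ro20-1724 (0.1 mM final) and compounds for 10 min at room temperature. NKH477 (200nM) was then added for 30 min. cAMP was read by HTRF.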

The target is the same in assay [19]. Kind of assay: Dopamine D2 receptor (DRD2) small molecule antagonists, cell-based qHTS assay (AID 1963595; active = well fitted inhibition curve with a large enough effect in the signal ratio in the repeat runs, with a control signal flat; the % refers to the signal ratio). A digest of the protocol: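 Antagonism was scored as restored cAMP in HEK293-DRD2 cells. These cells were stimulated with 200 nM NKH477 and 12 nM quinpirole for 30 min at room temperature, in the presence of 0.1 mM Ro20-1724.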
In assay [20] the target is KiSS-1 receptor (Homo sapiens) (UniProt Q969F8). Kind of assay: Human kisspeptin (KISS1R) small molecule agonists, calcium flux assay in KISS1R-HEK293 cells (AID 1920064; active = well fitted curve in the direction sought with a large enough effect in the repeat runs; an effect the other way counts as inactive or inconclusive). A digest of the protocol:
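Cell line: HEK293, stable human KISS1R. Dye loading 1 h at 37 C after 18 h culture. Read: kinetic fluorescence, 480/540 nm, 3 min at 1 s intervals.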

Each structure is given as a SMILES string. Values joined by “and” are separate entries in the source; they are usually repeats but may differ in a detail not shown here. Identical values can stand only once. Inconclusive results are not listed. Active and inactive are the calls of the source. Unless noted, calls follow the shape of the full dose curve.

Sequence of Gonadotropin-releasing hormone receptor (Homo sapiens) (P30968 whole entry, looked up): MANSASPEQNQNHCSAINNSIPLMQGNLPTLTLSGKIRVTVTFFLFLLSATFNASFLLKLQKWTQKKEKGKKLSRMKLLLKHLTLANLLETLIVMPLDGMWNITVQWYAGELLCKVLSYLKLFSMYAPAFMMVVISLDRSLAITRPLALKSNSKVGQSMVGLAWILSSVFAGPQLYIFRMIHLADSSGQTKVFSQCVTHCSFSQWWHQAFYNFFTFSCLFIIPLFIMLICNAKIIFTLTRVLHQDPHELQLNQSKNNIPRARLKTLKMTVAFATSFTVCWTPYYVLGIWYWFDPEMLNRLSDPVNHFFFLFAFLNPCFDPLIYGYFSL
Sequence of Muscarinic acetylcholine receptor M1 (Homo sapiens) (P11229 whole entry, looked up): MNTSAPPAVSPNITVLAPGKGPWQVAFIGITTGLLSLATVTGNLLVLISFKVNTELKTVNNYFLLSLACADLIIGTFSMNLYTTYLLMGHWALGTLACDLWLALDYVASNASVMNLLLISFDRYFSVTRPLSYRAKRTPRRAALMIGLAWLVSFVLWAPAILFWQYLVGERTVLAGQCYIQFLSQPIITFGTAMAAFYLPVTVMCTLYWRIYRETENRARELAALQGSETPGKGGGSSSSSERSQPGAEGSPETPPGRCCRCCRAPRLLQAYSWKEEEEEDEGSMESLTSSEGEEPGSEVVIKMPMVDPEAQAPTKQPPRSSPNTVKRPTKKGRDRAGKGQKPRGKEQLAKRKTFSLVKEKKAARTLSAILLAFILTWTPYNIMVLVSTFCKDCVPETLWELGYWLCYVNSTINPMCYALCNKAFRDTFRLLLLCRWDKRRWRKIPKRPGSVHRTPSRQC
Sequence of D(2) dopamine receptor (Homo sapiens) (P14416 whole entry, looked up): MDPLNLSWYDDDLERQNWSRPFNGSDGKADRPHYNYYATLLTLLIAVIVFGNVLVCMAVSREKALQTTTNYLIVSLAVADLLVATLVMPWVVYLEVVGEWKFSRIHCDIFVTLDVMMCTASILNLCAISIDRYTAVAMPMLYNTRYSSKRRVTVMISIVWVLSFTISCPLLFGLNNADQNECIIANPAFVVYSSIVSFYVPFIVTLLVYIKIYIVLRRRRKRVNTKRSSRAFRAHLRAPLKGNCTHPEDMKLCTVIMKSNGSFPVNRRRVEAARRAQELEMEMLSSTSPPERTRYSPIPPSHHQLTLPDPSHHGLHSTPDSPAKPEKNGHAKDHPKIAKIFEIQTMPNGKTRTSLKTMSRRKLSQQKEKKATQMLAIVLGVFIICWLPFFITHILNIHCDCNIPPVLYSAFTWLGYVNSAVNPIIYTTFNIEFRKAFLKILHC
Sequence of KiSS-1 receptor (Homo sapiens) (Q969F8 whole entry, looked up): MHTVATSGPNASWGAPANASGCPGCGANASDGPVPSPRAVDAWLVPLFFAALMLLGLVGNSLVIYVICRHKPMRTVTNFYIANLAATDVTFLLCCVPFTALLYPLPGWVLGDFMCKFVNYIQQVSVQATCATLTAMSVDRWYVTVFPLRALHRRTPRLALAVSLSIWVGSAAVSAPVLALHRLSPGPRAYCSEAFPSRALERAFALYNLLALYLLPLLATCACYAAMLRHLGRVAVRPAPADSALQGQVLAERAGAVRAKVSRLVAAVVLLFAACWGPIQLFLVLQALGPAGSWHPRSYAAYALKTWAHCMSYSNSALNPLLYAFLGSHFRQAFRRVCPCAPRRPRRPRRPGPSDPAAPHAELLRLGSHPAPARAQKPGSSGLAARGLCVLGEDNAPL
Sequence of 5-hydroxytryptamine receptor 2A (Homo sapiens) (P28223 whole entry, looked up): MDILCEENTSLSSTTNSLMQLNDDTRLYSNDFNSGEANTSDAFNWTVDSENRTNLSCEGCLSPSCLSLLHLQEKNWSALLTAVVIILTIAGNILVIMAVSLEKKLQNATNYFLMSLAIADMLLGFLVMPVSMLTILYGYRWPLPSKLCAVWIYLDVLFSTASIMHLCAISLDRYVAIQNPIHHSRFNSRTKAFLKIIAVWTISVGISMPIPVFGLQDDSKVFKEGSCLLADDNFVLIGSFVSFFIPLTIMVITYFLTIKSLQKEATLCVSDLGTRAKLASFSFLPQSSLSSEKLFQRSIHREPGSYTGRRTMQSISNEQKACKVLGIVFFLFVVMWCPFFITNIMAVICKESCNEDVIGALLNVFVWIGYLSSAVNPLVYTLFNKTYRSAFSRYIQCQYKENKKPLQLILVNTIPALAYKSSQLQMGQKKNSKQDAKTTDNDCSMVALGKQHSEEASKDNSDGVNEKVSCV
Sequence of Beta-2 adrenergic receptor (Homo sapiens) (P07550 whole entry, looked up): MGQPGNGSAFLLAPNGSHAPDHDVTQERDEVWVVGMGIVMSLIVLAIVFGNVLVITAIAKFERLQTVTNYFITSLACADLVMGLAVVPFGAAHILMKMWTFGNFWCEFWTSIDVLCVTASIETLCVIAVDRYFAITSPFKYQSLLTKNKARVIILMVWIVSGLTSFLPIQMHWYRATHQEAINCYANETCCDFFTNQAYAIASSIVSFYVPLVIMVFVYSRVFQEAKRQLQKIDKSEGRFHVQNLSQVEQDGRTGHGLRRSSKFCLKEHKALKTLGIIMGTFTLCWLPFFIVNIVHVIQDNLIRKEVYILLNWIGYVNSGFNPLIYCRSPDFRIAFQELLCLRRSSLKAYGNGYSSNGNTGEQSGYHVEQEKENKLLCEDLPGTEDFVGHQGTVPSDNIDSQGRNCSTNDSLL

On to `O=C(O)c1ccccc1C(=O)O`, for which the Potency result in [1], in assay [2], in [3], in assay [4], in [5] and in assay [6] was “inactive” each time. The Potency result in [7], in assay [8], in assay [9], in [10], in [11] and in [12] was “inactive” throughout. The Potency entry in assay [13], in assay [14], in assay [15], in assay [16], in assay [17] and in assay [18] was “inactive” each time. The Potency entry in [19] is “inactive”.

As for `O=C(O)c1cc(C(=O)O)cc(S(=O)(=O)O)c1`, the Potency result in assay [1], in assay [2], in assay [3], in [20], in [6] and in assay [7] was “inactive” each time. For the same compound, the Potency result in assay [8], in [10], in assay [11], in [13], in [14] and in assay [15] was “inactive” each time. In addition, the Potency result in [16], in assay [17], in [18] and in [19] was “inactive” throughout.

In the case of `CC(=O)Oc1ccc(C(c2ccc(OC(C)=O)cc2)c2ccccn2)cc1`, the Potency entry in assay [1], in [3], in assay [4], in assay [5], in assay [6] and in [7] was “inactive” throughout. The Potency entry in assay [8], in assay [16], in assay [17], in assay [18] and in assay [19] was “inactive” each time. Moreover, the Potency in assay [2] was 121 nM (active) and 841 nM (active).

Take `C=C(C)OC(C)=O`: the Potency entry in assay [1], in assay [2], in assay [3], in assay [20], in [4] and in [5] was “inactive” throughout. Besides, the Potency entry in assay [6], in assay [7], in assay [9], in assay [10], in [12] and in [13] was “inactive” each time. The Potency result in [14], in assay [15], in assay [16], in assay [18] and in assay [19] was “inactive” throughout.

Take `CC(C)c1ccc(C(C)C)cc1`: the Potency entry in assay [1], in assay [2], in assay [3], in [4], in assay [5] and in assay [6] was “inactive” throughout. The Potency result in [7], in assay [8], in assay [9], in assay [10], in assay [12] and in assay [13] was “inactive” each time. The Potency entry in assay [14], in assay [15], in assay [16], in assay [17], in [18] and in [19] was “inactive” in each case.

Turning to `CC1(C)O[C@@H]2C[C@H]3[C@@H]4CCC5=CC(=O)C=C[C@]5(C)[C@@]4(F)[C@@H](O)C[C@]3(C)[C@]2(C(=O)CO)O1`, the Potency result in assay [1], in [2], in assay [3], in assay [4], in assay [5] and in [6] was “inactive” throughout. In addition, the Potency result in [7], in assay [8], in assay [9], in assay [14], in assay [15] and in assay [16] was “inactive” each time. The Potency result in [18] and in [19] was “inactive” throughout.

As to `CC(CCC(=O)O)(c1ccc(O)cc1)c1ccc(O)cc1`, the Potency entry in [1], in [2], in assay [3], in [20], in assay [4] and in [5] was “inactive” in each case. Besides, the Potency result in [7], in [8], in [9], in assay [10], in assay [11] and in [12] was “inactive” throughout. The Potency result in assay [13], in [14], in assay [15], in assay [16], in assay [18] and in [19] was “inactive” throughout.

`O=C(O)Cc1cccc2ccccc12`: the Potency result in [1], in [2], in assay [3], in [4], in [5] and in [6] was “inactive” each time. Also, the Potency result in [7], in assay [8], in assay [9], in [10], in assay [11] and in [12] was “inactive” each time. The Potency result in assay [13], in assay [14], in [15], in assay [16], in assay [17] and in assay [18] was “inactive” throughout. In [19], the Potency result was “inactive”.

`Cc1cn([C@H]2C=C[C@@H](CO)O2)c(=O)[nH]c1=O`: the Potency result in assay [1], in assay [2], in [3], in assay [20], in assay [6] and in assay [7] was “inactive” throughout. The Potency result in assay [8], in assay [14], in [15], in [16], in assay [17] and in assay [18] was “inactive” throughout. Besides, the Potency entry in assay [19] was “inactive”.

The record behind these values is PubChem BioAssay (Tox21).
